A selection: hits, their analogues and other compounds. The true share with any hit is near 6.3%.
ATXN2 expr inh – reduces ATXN2 reporter expression in HEK-293 cells | HEK-293 ATXN2-luciferase reporter, luminescence, 24 h | Potency, µM (titrated, usually from 57 µM), hits mostly inhibitors | 360,000 tested, 0.72% active; also: nearly all actives have a fitted effect of over 55% in size
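qHTS (up to 57 uM final) was run with 24 h compound exposure of reporter cells at 37 °C. Each well was multiplexed: SteadyGlo luminescence measured ATXN2-luciferase expression after a fluorogenic Gly-Phe-AFC viability readout (25 uM final).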
ATXN viability – reduces viability in counter-screen for ATXN expression inhibitors. S2 cells (HEK-293 line with an ATXN2-luciferase reporter) viability, CellTiter-Fluor protease fluorescence, 24 h. Potency, µM (highest dose often 56.7 µM), actives largely listed as cytotoxic. 400,000 tested, 0.49% active. AID 651635; also: nearly all actives have a fitted effect of over 40% in size
Gal4-VP16 FLuc – Gal4-VP16 reporter inhibition counter-screen. Drosophila S2 Gal4-VP16 UAS-luciferase, luminescence, 20 h. Potency, µM (titrated, usually from 53.6 µM), usual class: inhibitors. 310,000 tested, 3.5% active;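 also: Gal4-VP16 expression switched on by copper sulfate through the metallothionein promoter; nearly all actives have a fitted effect of over 50% in size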
TGFb inhibitor – inhibitors of TGF-b signaling; HepG2 CAGA-GFP TGF-b/SMAD3 reporter, GFP fluorescence, 18 h; TGF-beta stimulated, 500 pg/mL final; Potency, µM (highest dose often 46.1 µM), most hits filed as inhibitors; 410,000 tested, 1.2% active; also: nearly all actives have a fitted effect of over 65% in size
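TGF-beta reporter screen: HEPG2 CAGA-GFP, 1% FBS, 500 pg/mL TGF-beta final, 18 h; per-cell GFP summed per well; curves fitted and categorized by class.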
RORg inh – inhibitors of mouse ROR gamma transcriptional activity. P51450. Drosophila S2 Gal4-RORgamma UAS-luciferase reporter, 20 h. Potency, µM (highest dose often 53.6 µM), most hits filed as inhibitors. 310,000 tested, 5.4% active; also: nearly all actives have a fitted effect of over 60% in size
Target sequence (P51450 whole entry, looked up, the tested form may be a part): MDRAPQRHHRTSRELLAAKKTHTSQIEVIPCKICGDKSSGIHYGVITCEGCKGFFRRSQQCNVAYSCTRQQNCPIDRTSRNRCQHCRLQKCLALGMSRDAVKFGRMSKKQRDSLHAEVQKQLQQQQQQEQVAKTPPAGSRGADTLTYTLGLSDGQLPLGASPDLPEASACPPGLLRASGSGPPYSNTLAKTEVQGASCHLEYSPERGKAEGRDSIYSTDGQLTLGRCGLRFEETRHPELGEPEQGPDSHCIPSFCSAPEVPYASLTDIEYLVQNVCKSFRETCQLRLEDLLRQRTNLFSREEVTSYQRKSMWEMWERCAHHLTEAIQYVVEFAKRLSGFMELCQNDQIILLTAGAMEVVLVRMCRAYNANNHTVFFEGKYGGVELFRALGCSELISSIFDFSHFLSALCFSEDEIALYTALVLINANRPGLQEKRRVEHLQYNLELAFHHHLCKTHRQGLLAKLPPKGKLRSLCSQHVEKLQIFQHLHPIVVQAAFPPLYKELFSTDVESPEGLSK
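Drosophila S2 cells stably expressing Gal4-DBD/mouse RORγ fusion under metallothionein promoter plus UAS-luciferase; compound 1 h, then 700 uM CuSO4 induction for 20 h at ambient temperature; inhibition read as reduced luminescence.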
HepG2 tox – counter-screen for TGF-b inhibitors: cytotoxicity in HepG2 cells. HepG2 CAGA-GFP viability, ATP luminescence, 18 h. Potency, µM (titrated, usually from 46.1 µM), actives largely listed as cytotoxic. 410,000 tested, 0.76% active. AID 588856
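CellTiter-Glo luminescence gave cytotoxicity after 18 hours at 37 degrees C. The cells were HepG2 CAGA-GFP in 1% FBS DMEM, stimulated with 500 pg/mL TGF-beta after compound addition. %Activity was normalised to no-cell wells (complete cell-killing) and DMSO (no toxicity), and curves were fitted and classified.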
A number is an active result; i = inactive; ? = inconclusive; nt = no result given; [ ] = another dose, or the depositor's remark. Calls follow the shape of the dose curve; as a rule, active = well fitted curve in the direction sought with a large enough effect; inconclusive = small, poorly fitted or top-dose-only effect, or another doubt; inactive = no such curve, though single readings can be large; an effect the other way counts as inactive or inconclusive.

SMILES	ATXN2 expr inh	ATXN viability	Gal4-VP16 FLuc	TGFb inhibitor	RORg inh	HepG2 tox
COc1ccc(CCN2CC(=O)NC(=O)C2)cc1OC	nt	i	nt	i	nt	i
Cc1ccccc1NC(=S)N(Cc1ccccc1)Cc1cccs1	i	i	i	i	10µM	i
CCOc1ccccc1C(=O)N(Cc1ccco1)Cc1ccco1	nt	nt	nt	i	nt	i
Cc1ccccc1NC(=S)NNC(=O)c1ccoc1C	i	i	i	i	?	i
CN(C(=O)C1Cc2c(-c3ccc(Cl)cc3)ccnc2O1)c1ccccc1 (configuration not stated)	i	i	nt	i	nt	i
C#CCOc1c(Cl)cc(/C=C2/C(=O)ON=C2C)cc1OC	i	i	i	i	i	i
O=[N+]([O-])c1ccc(Cl)c(/C=N/NC(=S)Nc2ccccc2)c1	i	i	2.24µM	i	0.355µM	i
Oc1cccc2c(NC(=S)Nc3ccc(SC(F)F)cc3)cccc12	nt	i	7.9µM	?	6.3µM	i
Cc1nnc(N/N=C\c2ccc(-c3ccccc3[N+](=O)[O-])o2)n1N	i	i	?	8.9µM	?	i
CC1(C(=O)Nc2ccccc2)Cc2c(-c3cccc(C(F)(F)F)c3)ccnc2O1 (configuration not stated)	i	?	nt	?	nt	i
O=C(CC1CCCC1)Nc1cc(C(F)(F)F)ccc1-n1cncn1	i	i	nt	i	nt	i
CC1(C)CC(=O)c2sc(NC(=O)c3ccccc3)nc2C1	nt	nt	i	nt	i	nt
Cc1ccc(C(=O)CSc2nc(-c3ccccc3)nc3c2CCCC3)cc1C	i	i	nt	i	nt	i
CCC1(c2ccc(C)cc2)NC(=O)N(C(C)C(=O)Nc2ccc(N3CCOCC3)cc2)C1=O (configuration not stated)	i	i	nt	i	nt	i
COc1ccc2nc3ccccc3[n+]([O-])c2c1	i	nt	nt	i	nt	i
COCC(=O)Nc1cc(C(=O)N2CCCC(C(C)=O)C2)cc2nc(-c3ccccc3)n(C)c12 (configuration not stated)	nt	i	nt	nt	nt	nt
Cc1c(NC(=O)c2ccc(C(C)(C)C)cc2)cccc1[N+](=O)[O-]	i	i	?	i	?	i
O=C(Nc1ccc(Oc2ccccc2)cc1)c1ccc(F)c(S(=O)(=O)N2CCN(c3ccccc3F)CC2)c1	nt	nt	nt	?	nt	i
CC1Cc2cc(S(=O)(=O)CCC(=O)Nc3ccc(F)cc3)ccc2N1C(=O)C1CC1 (configuration not stated)	nt	nt	nt	?	nt	i
CN1CCN(c2nc(-c3ccc(Cl)s3)cs2)CC1	i	i	i	i	?	i
Cc1cccc(C2=NN(c3ccccc3)[C@H](CO)[C@H]2c2ccc(Cl)cc2)c1	?	nt	39.8µM	?	i	i
O=C(Nc1nccs1)c1ccc(Cl)cc1[N+](=O)[O-]	i	i	?	i	10µM	i
COc1ccc(/C=C/c2cc(C(=O)O)c3ccccc3n2)cc1	2.2µM	i	1.4µM	i	1.1µM	i
Cc1cccc(N2CCN(C(=O)Cn3sc4nc(C)cc(C)c4c3=O)CC2C)c1 (configuration not stated)	?	?	13µM	?	7.1µM	i
COc1cccc2c1OCC(C(=O)Nc1nccs1)=C2	nt	i	?	i	11µM	i
SMILES	ATXN2 expr inh	ATXN viability	Gal4-VP16 FLuc	TGFb inhibitor	RORg inh	HepG2 tox
O=C(N/N=C/c1ccc(Sc2ccccn2)o1)c1cc2ccccc2cc1O	i	?	i[0.365 µM]	i	16µM	i
O=C(COc1ccccc1Br)Nc1ccc2c(c1)OCCCO2	i	i	i	i	17.8µM	i
O[C@@H]1C[C@H](c2ccc(Cl)cc2)N(Cc2cccs2)C[C@H]1n1cc(-c2ccc(F)cc2)nn1	i	?	nt	i	nt	i
CCn1c(=O)c2cc(C(=O)N(C)CC(OC)OC)sc2c2ccccc21	nt	i	i	i	i	i
Cc1ccc(NC(=S)N/N=C/c2ccc([N+](=O)[O-])s2)cc1	?	nt	16µM	?	7.1µM	i
O=S(c1cc(Cl)cc(Cl)c1O)c1cc(Cl)cc(Cl)c1O	?	?	i	nt	i	nt
CCOC(=O)c1cccc(NC(=O)c2ccc3c(c2)nnn3C2CCCC2)c1	i	i	nt	i	nt	i
Clc1ccc(/C=N/NC2=Nc3cccc4cccc2c34)cc1	i	?	14.1µM	i	2µM	i
COc1cccc(C2(CC(=O)N3CCCCC3CO)CC(=O)N(C)C2=O)c1 (configuration not stated)	nt	i	nt	nt	nt	nt
Nc1ncc(-c2ccccc2)n1CC1CCCO1 (configuration not stated)	i	i	?	?	13µM	i
Cc1nc(C)c(C(=O)N2CCc3c(cnc(C)c3CNC(=O)c3cncs3)C2)s1	nt	i	nt	nt	nt	nt
O=C(NC(=S)Nc1ccccc1F)C1CCCCC1	nt	nt	7.9µM	nt	8.9µM	nt
c1ccc(Cn2nnnc2C(c2ccccc2)N2CCN(Cc3ccncc3)CC2)cc1 (configuration not stated)	nt	nt	nt	i	nt	i
Cc1cc(C2=NNC(=Nc3ccccc3)SC2)c(C)n1C	i	?	i	i	i	i
CNc1ccc(Br)cc(C(=O)/C=C/c2cc(OC)ccc2OC)c1=O	?	nt	i	16µM	i	i
CN(C)c1ccc(C=c2c3cc([N+](=O)[O-])ccc3n3c2cc(-c2ccccc2)[n+]3C)cc1	28.2µM	nt	nt	?	nt	i
CCCOC(=O)c1ccc(Oc2cn[nH]c2-c2ccc(OCC)cc2O)cc1	?	?	?	?	10µM	i
C(=N\Nc1ncnc2ccccc12)/c1ccccc1	i	nt	1µM	?	2.5µM	i
O=[N+]([O-])c1ccc(NC(=S)NCCc2ccc(F)cc2)cc1	?	?	?	?	?	13µM
C#CCN(C[C@@H]1[C@@H](OC(=O)NCCCCCC)[C@@H](OC(=O)NCCCCCC)Cn2c(=O)ccc(=O)n21)S(=O)(=O)c1ccc(C)cc1	3.5µM	4µM	nt	6.3µM	nt	6.3µM
COc1ccccc1CNS(=O)(=O)c1ccc(S(=O)(=O)NC2CC2)cc1	i	i	i	?	i	i
CCN(CC)C(=O)C1=C(C)N(Cc2ccc(C(C)(C)C)cc2)C(=O)C(CC(=O)NCC2CCCCC2)C1 (configuration not stated)	?	28µM	nt	?	nt	i
Cn1c2ccccc2c2cc(C(=O)N3CCOc4ccc(C(C)(O)CCn5cccn5)cc4C3)ccc21 (configuration not stated)	nt	i	nt	nt	nt	nt
Oc1ccccc1/C=N/NC(=S)NC1CC2C=CC1C2 (configuration not stated)	i	i	5.01µM	?	3.16µM	i
Cc1[nH]n(-c2ccccc2)c(=O)c1/C=N/O	i	i	3.5µM	i	2.5µM	i
O=C(N(c1ccccc1)c1ccccc1)N(c1ccccc1)c1ccccc1	nt	?	i	16µM	i	i
